For part of these data: Entries with a potency or affinity are not part of this list.
Experiments:
Design in all cases: scale not given: direction of the effect not stated beside the values
[1] = biological target: Protein translocase subunit SecA (Escherichia coli (strain K12)) (UniProt P10408); experiment: Assay to Identify E. coli SecA ATPase Inhibitors; type: functional; conditions: 30 µM
[2] = biological target: T1, Ubiquitin-activating enzyme e1, putative (Leishmania donovani (strain BPK282A1)) (UniProt E9BSI1); experiment: Leishmania donovani Ubiquitin Activating Enzyme (LdE1); type: functional; conditions: 30 µM
T1 sequence (whole entry): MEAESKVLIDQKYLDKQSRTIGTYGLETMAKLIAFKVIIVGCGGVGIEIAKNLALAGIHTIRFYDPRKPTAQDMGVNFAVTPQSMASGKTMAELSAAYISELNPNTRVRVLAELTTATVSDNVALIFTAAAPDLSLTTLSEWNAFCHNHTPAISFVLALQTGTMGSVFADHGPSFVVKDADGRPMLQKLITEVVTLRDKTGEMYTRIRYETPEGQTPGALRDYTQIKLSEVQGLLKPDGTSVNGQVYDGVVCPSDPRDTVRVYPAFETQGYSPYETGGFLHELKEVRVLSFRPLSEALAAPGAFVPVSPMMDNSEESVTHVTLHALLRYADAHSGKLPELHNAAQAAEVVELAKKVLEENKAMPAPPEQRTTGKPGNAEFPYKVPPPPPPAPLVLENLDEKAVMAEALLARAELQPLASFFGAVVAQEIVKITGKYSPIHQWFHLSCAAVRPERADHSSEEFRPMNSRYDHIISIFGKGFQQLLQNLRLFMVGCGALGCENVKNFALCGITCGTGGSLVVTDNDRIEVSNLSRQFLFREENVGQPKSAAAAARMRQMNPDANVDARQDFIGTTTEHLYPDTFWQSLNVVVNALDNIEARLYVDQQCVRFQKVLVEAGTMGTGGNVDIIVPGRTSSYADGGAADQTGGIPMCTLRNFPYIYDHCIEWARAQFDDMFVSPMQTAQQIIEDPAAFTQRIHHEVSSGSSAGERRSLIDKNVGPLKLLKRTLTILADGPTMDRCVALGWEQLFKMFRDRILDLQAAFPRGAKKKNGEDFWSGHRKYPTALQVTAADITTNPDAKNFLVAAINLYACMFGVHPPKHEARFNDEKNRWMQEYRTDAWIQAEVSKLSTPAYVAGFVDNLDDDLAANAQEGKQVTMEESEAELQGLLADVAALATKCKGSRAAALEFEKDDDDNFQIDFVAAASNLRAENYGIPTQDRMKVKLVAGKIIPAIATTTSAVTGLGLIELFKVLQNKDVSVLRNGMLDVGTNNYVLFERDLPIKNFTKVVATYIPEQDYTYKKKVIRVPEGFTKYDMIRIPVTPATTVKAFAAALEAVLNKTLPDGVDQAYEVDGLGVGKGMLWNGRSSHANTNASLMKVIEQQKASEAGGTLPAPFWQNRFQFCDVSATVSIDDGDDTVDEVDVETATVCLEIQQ

[3] = biological target: AMP-activated protein kinase, AMPK (Homo sapiens) (UniProt P54646+O43741+P54619+Q9UGJ0+Q9Y478+Q13131+Q9UGI9); experiment: AMP-dependent Kinase enzyme assay. An in vitro enzyme assay that detects ADP turnover that is directly proportional to AMPK activity. This uses naive AMPK that is activated during the assay with MK-8722; type: functional; conditions: 30 µM
[4] = biological target: Sialic acid-binding Ig-like lectin 9 (Homo sapiens) (UniProt Q9Y336); experiment: Hs-Siglec9 ALPHAscreen SOP 20170721; conditions: 10 µM
Trypanosoma cruzi = experiment: Trypanosoma cruzi phosphomannomutase and mannose-1-phosphate guanylyltransferase assay; type: functional; conditions: 10 µM
[5] = biological target: T2, Arginase-2, mitochondrial (Homo sapiens) (UniProt P78540); experiment: in vitro enzyme assay to detect the production of urea directly proportional to the activity of Arginase II; type: functional; conditions: 33.3 µM; further: in the data most compounds retested in dose-response had high values
T2 sequence (whole entry): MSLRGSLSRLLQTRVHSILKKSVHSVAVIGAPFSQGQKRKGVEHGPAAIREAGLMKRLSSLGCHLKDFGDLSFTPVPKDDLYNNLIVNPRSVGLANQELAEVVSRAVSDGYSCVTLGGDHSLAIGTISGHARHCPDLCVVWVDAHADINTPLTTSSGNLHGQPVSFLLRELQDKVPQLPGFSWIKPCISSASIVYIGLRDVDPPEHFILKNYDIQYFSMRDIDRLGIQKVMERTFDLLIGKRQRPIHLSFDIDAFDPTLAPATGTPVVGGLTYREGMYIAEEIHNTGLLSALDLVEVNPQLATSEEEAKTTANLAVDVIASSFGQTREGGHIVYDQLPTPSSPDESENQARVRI

[6] = biological target: T3, Proteasome subunit beta (Trypanosoma cruzi) (UniProt O96673); experiment: Trypanosoma cruzi proteasome chymotrypsin-like activity (TcProtChymo) assay.; further: in the data most compounds retested in dose-response had high values; type: functional; conditions: 9.37 µM
T3 sequence (whole entry): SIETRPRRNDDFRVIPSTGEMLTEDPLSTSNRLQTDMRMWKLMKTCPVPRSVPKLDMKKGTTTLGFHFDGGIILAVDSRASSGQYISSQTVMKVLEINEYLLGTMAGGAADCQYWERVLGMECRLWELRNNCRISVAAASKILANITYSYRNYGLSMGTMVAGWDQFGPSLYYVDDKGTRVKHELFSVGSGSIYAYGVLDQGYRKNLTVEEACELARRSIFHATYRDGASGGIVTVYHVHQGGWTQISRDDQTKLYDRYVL

Homo sapiens = organism: Homo sapiens; experiment: To identify inhibition of the IFN signalling (Jak-Stat) pathway via expression of an eGFP reporter gene under the control of an IFN-stimulated response element (ISRE) containing MxA promoter.; type: functional; conditions: 30 µM
[7] = biological target: T4, Tyrosyl-tRNA synthetase, putative (Trypanosoma cruzi (strain CL Brener)) (UniProt Q4DSP6); experiment: Trypanosoma cruzi tyrosyl tRNA synthetase (TcYRS) _High Tyrosine SOP; type: functional; conditions: 30 µM; further: in the data most compounds retested in dose-response had high values
T4 sequence (whole entry): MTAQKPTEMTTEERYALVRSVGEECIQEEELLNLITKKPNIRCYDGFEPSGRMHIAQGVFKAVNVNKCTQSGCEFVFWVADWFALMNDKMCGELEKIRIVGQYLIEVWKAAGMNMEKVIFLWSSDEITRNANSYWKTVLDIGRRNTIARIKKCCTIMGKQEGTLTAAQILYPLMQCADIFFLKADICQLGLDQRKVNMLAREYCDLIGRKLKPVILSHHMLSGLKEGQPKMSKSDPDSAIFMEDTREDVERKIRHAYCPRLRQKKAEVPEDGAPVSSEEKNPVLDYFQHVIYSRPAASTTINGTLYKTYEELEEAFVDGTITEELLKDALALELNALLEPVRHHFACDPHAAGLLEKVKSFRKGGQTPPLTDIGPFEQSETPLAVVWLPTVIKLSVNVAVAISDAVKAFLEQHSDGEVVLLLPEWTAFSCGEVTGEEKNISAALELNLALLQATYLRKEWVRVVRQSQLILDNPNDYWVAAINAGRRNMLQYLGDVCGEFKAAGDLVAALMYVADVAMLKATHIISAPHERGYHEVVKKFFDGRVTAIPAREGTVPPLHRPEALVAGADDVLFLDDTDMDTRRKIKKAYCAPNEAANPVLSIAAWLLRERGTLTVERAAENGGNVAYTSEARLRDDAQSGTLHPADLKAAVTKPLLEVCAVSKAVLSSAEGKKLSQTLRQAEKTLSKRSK

[8] = biological target: T4, Tyrosyl-tRNA synthetase, putative (Trypanosoma cruzi (strain CL Brener)); experiment: Trypanosoma cruzi tyrosyl tRNA synthetase (TcYRS) SOP; type: functional; conditions: 30 µM
[9] = biological target: Chromo domain-containing protein 1 (Saccharomyces cerevisiae (strain ATCC 204508 / S288c) (Baker's yeast)) (UniProt P32657); experiment: ScCHD-1 Enzyme Inhibition Assay; type: functional; conditions: 30 µM; further: in the data most compounds retested in dose-response had high values
Sequence of Chromo domain-containing protein 1 (Saccharomyces cerevisiae (strain ATCC 204508 / S288c) (Baker's yeast)) (P32657 whole entry, the tested form may be a part): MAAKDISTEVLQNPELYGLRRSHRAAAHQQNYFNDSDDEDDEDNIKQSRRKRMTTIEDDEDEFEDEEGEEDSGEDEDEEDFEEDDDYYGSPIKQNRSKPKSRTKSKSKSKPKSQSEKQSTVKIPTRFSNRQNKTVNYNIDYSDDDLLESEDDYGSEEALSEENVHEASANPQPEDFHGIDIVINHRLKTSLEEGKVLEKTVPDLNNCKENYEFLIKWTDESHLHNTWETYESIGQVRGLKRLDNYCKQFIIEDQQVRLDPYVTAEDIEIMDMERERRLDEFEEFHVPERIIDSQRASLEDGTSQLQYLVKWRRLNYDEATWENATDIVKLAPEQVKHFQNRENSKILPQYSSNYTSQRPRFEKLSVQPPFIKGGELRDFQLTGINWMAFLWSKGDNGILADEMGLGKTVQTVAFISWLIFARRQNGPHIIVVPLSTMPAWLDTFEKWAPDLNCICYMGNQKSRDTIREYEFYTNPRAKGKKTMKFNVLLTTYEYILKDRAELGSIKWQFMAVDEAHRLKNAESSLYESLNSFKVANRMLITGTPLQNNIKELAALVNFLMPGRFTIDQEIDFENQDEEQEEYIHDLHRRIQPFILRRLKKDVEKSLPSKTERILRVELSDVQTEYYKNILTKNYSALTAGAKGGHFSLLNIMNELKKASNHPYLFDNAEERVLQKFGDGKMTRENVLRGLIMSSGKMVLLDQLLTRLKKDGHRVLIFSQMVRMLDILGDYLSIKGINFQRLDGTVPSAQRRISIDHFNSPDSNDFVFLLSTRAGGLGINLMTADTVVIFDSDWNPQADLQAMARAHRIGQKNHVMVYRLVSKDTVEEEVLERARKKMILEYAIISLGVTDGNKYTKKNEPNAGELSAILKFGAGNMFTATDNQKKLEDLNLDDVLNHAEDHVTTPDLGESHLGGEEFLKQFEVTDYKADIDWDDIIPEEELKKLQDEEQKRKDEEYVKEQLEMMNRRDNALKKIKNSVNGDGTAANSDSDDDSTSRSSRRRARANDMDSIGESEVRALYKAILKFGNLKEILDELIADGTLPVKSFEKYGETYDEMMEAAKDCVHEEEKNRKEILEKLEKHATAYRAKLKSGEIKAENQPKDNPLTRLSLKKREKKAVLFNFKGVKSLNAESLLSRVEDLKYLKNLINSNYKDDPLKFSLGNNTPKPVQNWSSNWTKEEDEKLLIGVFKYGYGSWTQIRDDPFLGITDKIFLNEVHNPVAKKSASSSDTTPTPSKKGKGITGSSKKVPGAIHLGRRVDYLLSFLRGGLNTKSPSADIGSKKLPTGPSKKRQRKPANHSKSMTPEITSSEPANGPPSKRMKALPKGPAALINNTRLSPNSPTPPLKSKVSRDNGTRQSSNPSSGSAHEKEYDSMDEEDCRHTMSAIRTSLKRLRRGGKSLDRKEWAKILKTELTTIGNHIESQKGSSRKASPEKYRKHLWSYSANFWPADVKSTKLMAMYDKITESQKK

Sequence of Sialic acid-binding Ig-like lectin 9 (Homo sapiens) (Q9Y336 whole entry): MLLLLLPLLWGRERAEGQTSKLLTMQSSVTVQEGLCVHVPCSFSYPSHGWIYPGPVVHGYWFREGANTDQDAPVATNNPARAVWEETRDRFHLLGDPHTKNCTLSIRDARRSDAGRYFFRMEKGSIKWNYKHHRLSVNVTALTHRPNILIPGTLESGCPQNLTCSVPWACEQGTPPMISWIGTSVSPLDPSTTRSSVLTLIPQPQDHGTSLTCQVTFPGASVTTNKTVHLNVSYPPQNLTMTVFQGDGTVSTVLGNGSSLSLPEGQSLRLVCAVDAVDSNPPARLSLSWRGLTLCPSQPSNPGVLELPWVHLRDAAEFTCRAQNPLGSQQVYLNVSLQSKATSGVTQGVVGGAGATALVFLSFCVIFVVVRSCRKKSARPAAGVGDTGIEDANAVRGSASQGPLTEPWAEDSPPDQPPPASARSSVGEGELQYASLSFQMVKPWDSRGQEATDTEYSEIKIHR
Sequence of Protein translocase subunit SecA (Escherichia coli (strain K12)) (P10408 whole entry): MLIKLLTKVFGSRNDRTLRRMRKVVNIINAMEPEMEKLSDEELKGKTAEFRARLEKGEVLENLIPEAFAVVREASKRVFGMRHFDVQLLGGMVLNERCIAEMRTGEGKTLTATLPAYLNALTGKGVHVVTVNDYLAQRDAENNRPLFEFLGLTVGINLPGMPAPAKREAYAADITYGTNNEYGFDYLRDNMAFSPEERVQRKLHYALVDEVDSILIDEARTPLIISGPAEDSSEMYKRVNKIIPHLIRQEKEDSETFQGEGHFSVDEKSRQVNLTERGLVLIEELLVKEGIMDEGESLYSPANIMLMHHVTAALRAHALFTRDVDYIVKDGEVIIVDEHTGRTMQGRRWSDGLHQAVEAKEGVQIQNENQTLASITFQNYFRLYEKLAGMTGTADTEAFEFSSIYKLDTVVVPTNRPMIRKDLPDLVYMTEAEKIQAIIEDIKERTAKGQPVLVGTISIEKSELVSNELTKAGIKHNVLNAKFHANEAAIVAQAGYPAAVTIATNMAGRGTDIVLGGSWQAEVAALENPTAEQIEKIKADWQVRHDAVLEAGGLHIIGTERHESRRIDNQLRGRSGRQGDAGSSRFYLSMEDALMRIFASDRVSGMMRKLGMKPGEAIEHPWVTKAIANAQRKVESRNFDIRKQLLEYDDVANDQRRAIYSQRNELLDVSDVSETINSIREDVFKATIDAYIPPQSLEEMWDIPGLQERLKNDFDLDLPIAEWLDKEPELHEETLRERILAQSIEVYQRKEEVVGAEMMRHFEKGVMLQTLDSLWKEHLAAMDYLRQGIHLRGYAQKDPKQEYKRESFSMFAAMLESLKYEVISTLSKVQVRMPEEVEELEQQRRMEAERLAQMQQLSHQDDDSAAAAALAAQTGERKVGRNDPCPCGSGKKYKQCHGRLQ

| SMILES | Percent Effect [1] [%] | Percent Effect [2] [%] | Percent Effect [3] [%] | Percent Effect [4] [%] | Percent Effect (Trypanosoma cruzi) [%] | Percent Effect [5] [%] | Percent Effect [6] [%] | Percent Effect (Homo sapiens) [%] | Percent Effect [7] [%] | Percent Effect [8] [%] | Percent Effect [9] [%] |
| --- | --- | --- | --- | --- | --- | --- | --- | --- | --- | --- | --- |
| CNc1cncc(C2CCCN2C(=O)c2ccc3oc(=O)n(C)c3c2)n1 (centres undefined) | -2.39 | 14.9 | 8.4 | -7.77 | 3.36 | 0.696 | 9.36 | -8.91 | 5.38 | 3.9 | -16.2 |
| COCc1ccc(CNC(=O)C2=NN(c3ccccc3)C(=O)CN2)cc1 | -0.976 | 5.41 | 6.06 | -1.63 | -9.09 | 1.24 | 14 | 53.6 | 3.23 | 13.6 | -4.43 |
| CNC(=O)c1cccc(C2CNCCN2C)c1 (centres undefined) | 1.64 | 14.9 | 4.3 | -1.87 | -2.96 | 7.19 | 12.2 | -5.37 | 0 | 6.49 | -5.34 |
| O=C1COC2(CCN(Cc3cccs3)CC2)CN1c1ccccc1 | -2.08 | 5.48 | 0.847 | 2.36 | -1.39 | -2.4 | 7.62 | -0.737 | 3.12 | 3.7 | -0.651 |
| Cc1ccc(NC2CCN(C(=O)COc3cccnc3)CC2)nn1 | -5.07 | 21.5 | -3.6 | -4.99 | -0.923 | -1.94 | 14.1 | 12.9 | 4.17 | 15.2 | -15.5 |
| O=C(Cn1cc(C(=O)O)ccc1=O)Nc1ccc(Cl)cc1F | -1.04 | 20 | -5.95 | 0.752 | 1.38 | -4.75 | 10.7 | 9.59 | 7.41 | 10.3 | -12 |
| CN1CCCC1CNC(=O)CCCOc1ccc(F)cc1 (centres undefined) | -1.24 | 0 | 7.48 | 11.7 | 4.7 | -3.83 | 0.835 | -4.13 | 4.41 | 7.32 | -3.92 |
| Cc1cccnc1NC(=O)NC(C)Cn1cccn1 (centres undefined) | -8.41 | 10.4 | 7.9 | 3.8 | -5.62 | 1.78 | 0.845 | 23.3 | 3.88 | 2.44 | -4.43 |
| Cn1ncc2c(=O)[nH]c(N3CCN(C(=O)c4ccsc4)CC3)nc21 | -5.57 | 2.7 | 2.37 | -0.0131 | -6.32 | 17.2 | 3.24 | 25 | -1.48 | -11.1 | 1.01 |
